FMDV inh – foot and mouth disease virus antiviral activity; FMDV antiviral cell-based qHTS; Potency, µM (series often up to 57.9 µM), inactives show at the highest dose activity change, negative = inhibition, usual class: inhibitors; actives 1.2% (n = 410,000); calls by dose curve; tested in HEK293T cells; also: read-out not given here; potency is read from the fitted curve at half-maximal effect; nearly all actives have a fitted effect of over 45% in size
Sm TGR block – blocks Schistosoma mansoni thioredoxin glutathione reductase; Q962Y6; purified TGR, DTNB reduction, TNB absorbance 405 nm; Potency, µM (doses to about 114 µM), without a hit: top-dose activity change, negative = inhibition, usual class: inhibitors; actives 3% (n = 360,000); also: potency is read from the fitted curve at half-maximal effect; nearly all actives have a fitted effect of over 60% in size
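TGR 20 nM + NADPH 100 uM (dispensed conc.), cpd preinc 15 min RT; start with NADPH (500 uM addition) then DTNB (15 mM addition). Kinetic TNB absorbance, 405 nm filter. Four-parameter Hill fit across titration.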
Vaccinia mCherry – vaccinia inhibition (mCherry reporter). Potency, µM (titrated, usually from 36.5 µM), for inactives: top-dose activity change, negative = inhibition, hits mostly inhibitors. actives 0.63% (n = 310,000). Vaccinia virus mCherry reporter infection, fluorescence; calls by dose curve; tested in A549 cells; also: potency is read from the fitted curve at half-maximal effect; nearly all actives have a fitted effect of over 35% in size
HCMV antiviral – human cytomegalovirus inhibition. HFF cells, HCMV-luciferase reporter, 72 h; stronger effect = lower value. actives 4.5% (n = 410,000). AID 1259415. activity change, negative = inhibition, % at 57.5 µM; in the data active = activity change below about -60%; inconclusive = no clear call, values can overlap the other calls; inactive = above about -39%
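Two-dose cell screen: HFF monolayers treated with compounds and infected with luciferase-expressing HCMV at 1 PFU/cell, 72 h at 37C, then lysed for luciferase measurement.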
HCV inhibitor – blocks hepatitis C virus. Huh7.5.1 HCVcc-Cre infection, luciferase reporter, 44 h. actives 3.4% (n = 340,000). Potency, µM (titrated, usually from 41.8 µM), for inactives: at the highest dose activity change, negative = inhibition, usual class: inhibitors. AID 651820; also: potency is read from the fitted curve at half-maximal effect
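Reporter virus HCVcc-Cre (~0.5 moi) infects cells exposed to compound; seeding density 1,000 cells/well with 4 h settling beforehand. Luminescence, 15 sec read, taken 44 h post-infection following a 15 min RT substrate incubation.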
Vaccinia Venus – inhibitors of vaccinia virus (Venus reporter). Vaccinia virus Venus reporter expression, fluorescence. Potency, µM (highest dose often 36.5 µM), without a hit: top-dose activity change, negative = inhibition, hits mostly inhibitors. actives 0.46% (n = 330,000). AID 720580; calls by dose curve; tested in A549 cells; also: potency is read from the fitted curve at half-maximal effect; nearly all actives have a fitted effect of over 30% in size
Numbers without * were called inactive; i = inactive; ? = inconclusive; / = not tested or not shown; + = active, no number; ! = a repeat was not active; [ ] = remark or other dose. Most compounds without a hit are left out; they make up all but 9.3% or so of the library. Unless noted, calls follow the shape of the dose curve; as a rule, active = well fitted curve in the direction sought with a large enough effect; inconclusive = small, poorly fitted or top-dose-only effect, or another doubt; inactive = no such curve, though single readings can be large; an effect the other way counts as inactive or inconclusive. % is scaled to controls: 0 for no effect and ±100 for the full control effect.

SMILES	FMDV inh	Sm TGR block	Vaccinia mCherry	HCMV antiviral	HCV inhibitor	Vaccinia Venus
Nc1cccc2c1C(=O)N(C(=O)/C=C/c1ccc(F)cc1)C2=O	39.8µM*	15.0%	?	-4.7	-29.3%	?
CCOc1ccc(N(C(C)C(=O)Nc2ccc(OC)cc2)S(C)(=O)=O)cc1 (stereo unspecified)	/	-15.5%	-13.5%	42.3	6.3%	-14.9%
Cc1ccc2ncc(C(=O)c3ccc(C)c(C)c3)c(S(=O)(=O)c3ccccc3)c2c1	-16.7%	1.2%	-19.1%	-92.2*	/	-5.5%
Cc1ccc(-n2nc3c(=O)n(C(C)C(=O)NCc4ccc(OC(C)C)cc4)nc(C)c3c2C)cc1 (stereo unspecified)	0.0%	-14.1%	-16.4%[7.34 µM]	-77.4*	/	-22.1%[7.34 µM]
Oc1c(N=NC(=S)Nc2ccccc2F)c2ccccc2n1Cc1cccc(Cl)c1	-3.4%	11.5%	?	48.4	?	-22.4%
COc1ccc(-c2cc(-c3ccco3)[nH]c(=O)c2C#N)cc1OC	-7.7%	3.98µM*	/	13.6	-2.9%	/
CCCCNC(=O)Cn1nc(Cc2ccncc2)c2ccccc2c1=O	-21.1%	30.7%	/	-61.6*	11.4%	/
COC(=O)C(NC(=O)c1ccccc1C)(Nc1ncc(S(=O)(=O)c2ccc([N+](=O)[O-])cc2)s1)C(F)(F)F (stereo unspecified)	?	1.6%	/	15.8	-16.9%	/
CCCn1c(CCC(=O)O)ccc1-c1ccc(F)cc1	/	?	-5.4%	-21.7	5.5%	-9.4%
COC(=O)c1ccccc1NC(=O)CSc1nncn1C	-11.4%	-4.9%	-2.6%	33.2	7.4%	-6.2%
CC1CCN(S(=O)(=O)N2CCN(C(=O)c3ccc4c(c3)OCO4)CC2)CC1	-9.8%	-6.7%	4.3%	6.4	5.8%	-4.4%
O=S(=O)(Nc1nc2ccccc2nc1Nc1cccc(S(=O)(=O)N2CCCCC2)c1)c1ccccc1	?	1.7%	11.2µM*	-82.7*	?	?
COCCCNc1ncnc2c1sc1nc(-c3ccco3)c3c(c12)CC(C)(C)OC3	-29.7%	15.8µM*	-13.0%	56.8	?	-11.1%
COc1cc(C[C@@H](C)[C@@H](C)Cc2ccc(O)c(OC)c2)ccc1O	-22.0%	/	?	-9.9	-13.4%	?
CN1\C(=C/C=C/C=C/C=[N+](C)C)C(C)(C)c2ccccc21	15.8µM*	0.9%	/	1.6	10.3%	/
CCCC(=O)Nc1nc2c(OC)ccc(OC)c2s1	2.9%	-2.0%	-0.4%	56.1	8.91µM*	-4.5%
Cc1nc(N2CCN(c3ccccn3)CC2)c2c(C)c(C(=O)Nc3ccccc3F)sc2n1	?	-17.2%	-9.3%	1.7	?	-7.4%
COc1ccc(C[C@H]2CN3C(=NC[C@H]3Cc3ccccc3)N2CCNC(=O)c2ccc(C)c(Br)c2)cc1	?	-21.8%	?	/	-13.8%	14.1µM*
Cc1nn(-c2ccccc2)c2sc(C(=O)N3CCCCC3)cc12	9.4%	-0.2%	/	/	?	-22.3%
COc1cc(C(=O)Nc2ccc3nc4n(c(=O)c3c2)CCCCC4)cc(OC)c1OC	10µM*!	-13.3%	-10.1%[7.34 µM]	9.2	11.2µM*	-1.0%[7.34 µM]
COC(=O)CCC(=O)N1CCOCCOCCN(C(=O)CCC(=O)OC)CCOCCOCC1	-17.8%	-0.1%	/	3.3	30.1%	-10.0%
COc1ccc(C(=O)Nc2ncc3c(n2)CC(C)CC3=O)cc1 (stereo unspecified)	20.0%	-3.1%	-2.1%	-36.4	8.2%	-20.8%
COc1ccc(-c2noc(N3CCC(C(=O)N4CCN(c5cccc(C)c5C)CC4)CC3)n2)cc1	-29.9%	0.0%	-12.3%[7.34 µM]	-29.2	/	-22.0%[7.34 µM]
Cc1nc2ccc3nc(NC(=O)c4ccc(S(=O)(=O)N5CCOCC5)cc4)sc3c2s1	12.4%	5.2%	-8.1%	8.6	/	-3.9%
CCOC(=O)C1(CCc2ccccc2)CCN(Cc2cccc3cnccc23)CC1	?	18.6%	-17.5%	?	10µM*	-8.6%
SMILES	FMDV inh	Sm TGR block	Vaccinia mCherry	HCMV antiviral	HCV inhibitor	Vaccinia Venus
COc1cccc(CNCCc2c[nH]c3ccccc23)c1OCc1ccc(F)cc1	?	38.7%	?	-13.7	?	?
COc1ccc(C(=O)OCC(=O)Nc2cc(C)on2)cc1S(=O)(=O)N1CCOCC1	13.4%	7.3%	-6.2%	?	-0.7%	-21.0%
CCOc1ccc(S(=O)(=O)c2c(C(=O)c3ccc(C)cc3)cnc3cc4c(cc23)OCCO4)cc1	10.1%	-4.5%	-12.6%	-62.1*	-12.5%	-14.1%
COc1ccc(CCn2c(-c3ccco3)nc3ccccc3c2=O)cc1OC	31.6µM*	-2.1%	-12.6%	6.9	?	-9.9%
CCCCCc1ccc(OCCCC[n+]2cccc(C)c2)c(CCCCC)c1	?	2.2%	?	-101.5*	?	?
COc1ccc(N2C(=O)CSC2c2cccs2)cc1 (stereo unspecified)	-20.6%	-7.2%	-6.4%	-38.3	33.9%	-0.8%
CCn1c(SCC(=O)Nc2cccc(C)c2)nc2ccccc2c1=O	-6.2%	4.4%	5.3%	-32.0	?	-1.8%
COc1ccc(CCNC(=O)c2ccc(CS(=O)(=O)c3ccc(Cl)cc3)o2)cc1OC	15.8µM*	-28.7%	/	?	12.6µM*	/
CC1CC(C)CN(C(=O)/C=C/c2ccc([N+](=O)[O-])s2)C1 (stereo unspecified)	?	12.6µM*	?	-86.6*	?	?
CCS(=O)(=O)N1CCCC(C(=O)NCCc2ccccc2)C1 (stereo unspecified)	/	2.3%	-22.6%	-6.6	1.3%	-12.2%
COc1ccc(C2=NO[C@@H]3C(=O)N(c4ccc(C)cc4C)C(=O)[C@H]23)cc1OC	-4.1%	11.2µM*	/	-28.1	0.0%	/
COc1ccc(NC(=O)C2Cc3c(-c4ccccc4Oc4ccccc4)ccnc3O2)cc1OC (stereo unspecified)	25.1µM*	/	-12.9%	-75.9*	/	-26.2%
Cc1cc(C)c(C(=O)c2ccc(C(=O)N3CCCCC3)cc2)c(C)c1	0.3%	-24.7%	-11.6%	?	?	-15.2%
NC(Cc1ccc2nsnc2c1)C(=O)O (stereo unspecified)	26.9%	/	/	-19.5	34.2%	/
COc1ccc(OC)c2sc(NC(=O)c3ccc(Br)s3)nc12	-12.5%	-0.2%	?	-23.3	2.7%	11.2µM*
N#CC(C(=O)OC1CCCCC1)c1nc2ccccc2nc1N1CCOCC1 (stereo unspecified)	0.0%	-2.0%	-5.9%	-77.6*	19.2%	3.3%
O=C(O)CCCOc1ccc(Cl)cc1Cl	-24.8%	/	+!	-29.5	-13.3%	?
O=[N+]([O-])c1cccc(N=Nc2ccc(O)cc2O)c1	-9.4%	/	?	-79.7*	1.78µM*	?
O=C(CN1CCNCC1)Nc1ccc(Oc2ccccc2)cc1	4.1%	4.0%	/	-10.5	7.94µM*	/
O=C(Nc1ccc2oc(-c3cccc4c(Br)cccc34)nc2c1)c1cccc(Cl)c1	-19.1%	-2.8%	-8.0%	15.7	/	-6.1%
